Bioassay records: PubChem, National Center for Advancing Translational Sciences (NCATS)
Shown are actives, neighbours in structure and some others; about 3.4% of the full set was active somewhere.
FBPA Giardia inh = Giardia lamblia aldolase inhibition; purified Giardia FBPA; A8B2U2; 290,000 compounds, 0.71% hits; Potency, µM (series often up to 59.6 µM), without a hit: at the top dose activity, negative = inhibition, hits mostly inhibitors; note: nearly all actives have a fitted effect of over 55% in size
Target sequence (A8B2U2 whole entry, looked up): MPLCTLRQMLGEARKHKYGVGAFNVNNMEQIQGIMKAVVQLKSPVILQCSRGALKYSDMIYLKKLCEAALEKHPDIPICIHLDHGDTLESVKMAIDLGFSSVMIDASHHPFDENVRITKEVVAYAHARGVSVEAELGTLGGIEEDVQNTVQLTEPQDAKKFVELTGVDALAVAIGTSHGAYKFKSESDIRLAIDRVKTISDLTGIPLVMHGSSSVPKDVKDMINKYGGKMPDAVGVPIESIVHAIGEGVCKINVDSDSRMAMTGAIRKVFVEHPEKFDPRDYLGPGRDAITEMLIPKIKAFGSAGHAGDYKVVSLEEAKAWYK
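40 nM FBPA preincubated 10 min at RT with compound (up to 57.5 uM final), then substrate plus GAPDH/TPI/NAD/arsenate coupling and diaphorase/resazurin added. Fluorescence read after 20 min at RT, 525/598 nm.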
AmpC inh no detg = AmpC beta-lactamase inhibition without detergent. P00811. AmpC nitrocefin hydrolysis, absorbance 480 nm, 0.0001% Triton. Potency, µM (titrated, usually from 57.1 µM), without a hit: at the top dose activity change, negative = inhibition, most hits filed as inhibitors. 330,000 compounds, 0.52% hits. AID 485341;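 note: plate controls were no compound for no effect and no enzyme for full effect; nearly all actives have a fitted effect of over 20% in size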
Target sequence (P00811 whole entry, looked up): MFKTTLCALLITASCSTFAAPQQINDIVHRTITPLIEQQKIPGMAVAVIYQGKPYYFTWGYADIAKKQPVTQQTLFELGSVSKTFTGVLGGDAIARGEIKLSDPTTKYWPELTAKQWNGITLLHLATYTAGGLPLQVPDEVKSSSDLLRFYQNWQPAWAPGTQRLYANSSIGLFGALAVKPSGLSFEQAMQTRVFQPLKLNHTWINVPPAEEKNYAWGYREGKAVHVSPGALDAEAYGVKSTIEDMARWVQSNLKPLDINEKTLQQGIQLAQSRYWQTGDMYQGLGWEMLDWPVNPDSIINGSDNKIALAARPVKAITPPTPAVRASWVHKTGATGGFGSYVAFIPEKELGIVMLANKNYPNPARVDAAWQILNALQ
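20 mM phosphate pH 7.0 + 0.01% (detergent screen) or 0.0001% Triton X-100; 5.3 nM AmpC reagent; cpd preinc 15 min RT; nitrocefin (800 uM stock) to start; A480 q20 s × 4 min; Activity was normalised to no-enzyme and no-compound control wells.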
Sm TGR inh = S. mansoni TGR enzyme inhibition; AID 485364; purified TGR, DTNB reduction, TNB absorbance 405 nm; 360,000 compounds, 3% hits; Q962Y6; Potency, µM (titrated, usually from 114 µM), inactives show at the highest dose activity change, negative = inhibition, usual class: inhibitors; note: nearly all actives have a fitted effect of over 60% in size
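Kinetic colorimetric format: TGR-catalysed, NADPH-driven DTNB reduction monitored via TNB absorbance. Enzyme dispensed at 20 nM; compound exposure 15 min at room temperature before reaction start.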
RE007 growth inh = less growth of the S. pombe RE007 Vpr strain | AID 651644 | 360,000 compounds, 0.21% hits | S. pombe RE007 Vpr strain, BacTiter-Glo ATP luminescence, 24 h | Potency, µM (top dose mostly 92.2 µM), for inactives: at the top dose activity change, negative = less growth, hits mostly inhibitors; active = well fitted falling curve with a large enough effect; inconclusive = small, poorly fitted or top-dose-only effect; inactive = no such curve, though single readings can be large or run the other way; note: nearly all actives have a fitted effect of over 50% in size
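Fission yeast strain RE007, carrying one chromosomally integrated HIV-1 vpr copy, was seeded at OD 0.01 in PMG+AL medium with 23 nL pinned compound. After 24 h at 30 °C and 99% humidity, viability was read by BacTiter-Glo luminescence.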
AmpC inh detg = inhibitors of E. coli AmpC beta-lactamase with detergent. 370,000 compounds, 0.041% hits. AmpC hydrolysis of nitrocefin, absorbance 480 nm, 0.01% Triton. AID 485294. Potency, µM (titrated, usually from 114 µM), without a hit: top-dose activity change, negative = inhibition, usual class: inhibitors;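 note: 0% = no-compound wells and -100% = no-enzyme wells; nearly all actives have a fitted effect of over 25% in size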
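20 mM phosphate pH 7.0 + 0.01% (detergent screen) or 0.0001% Triton X-100; 5.3 nM AmpC reagent; cpd preinc 15 min RT; nitrocefin (800 uM stock) to start; A480 q20 s × 4 min; Activity was normalised to no-enzyme and no-compound control wells.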
* hit, by the source's call; ? = inconclusive; . = no result shown; [ ] = remark or other dose. Unless noted, calls come from the whole dose curve; as a rule, active = well fitted curve in the direction sought with a large enough effect; inconclusive = small, poorly fitted or top-dose-only effect, or another doubt; inactive = no such curve, though single readings can be large; an effect the other way counts as inactive or inconclusive. Unless noted, % is set by controls: 0 for no effect and ±100 for the full control effect; potency is the fitted concentration of half-maximal effect.

SMILES	FBPA Giardia inh	AmpC inh no detg	Sm TGR inh	RE007 growth inh	AmpC inh detg
C=CCN1C(=O)C(Cc2ccc(OC)cc2)S/C1=N/N=C/c1ccco1 (centres undefined)	-10.9%	-1.8%	39.8µM*	-3.5%	-0.2%
Cc1cccc(C(CC(=O)N2CCCC2)c2ccccc2)c1O (centres undefined)	2.2%	18.5%	8.0%	-3.0%	-14.5%
C=CCOC(=O)C1=C(C)NC(SCC(=O)N(CC)CC)=C(C#N)C1c1ccccc1 (centres undefined)	1.3%	87.6%	3.3%	48.2%	?
COc1cc(OC)c(-c2nn3c(-c4ccco4)nnc3s2)cc1OC	-4.3%	163.5%	11.2µM*	1.9%	-6.9%
COc1ccc(N2CCN(C(=O)Cn3ncc4c3-c3cc(C)ccc3OC4)CC2)cc1	.	.	3.2%	.	10.3%
CC1(C)Cc2ccccc2C2=NNC(=O)C2=N1	4.46µM*	-12.6%	.	10.0%	-2.2%
O=C(N/N=C(\c1ccccc1)c1cccnc1)c1cc(O)ccc1O	-24.8%	-29.3%	39.8µM*	.	2.5%
CCOC(=O)c1c(N2C(=O)C=CC2=O)sc(C)c1C	-15.2%	-49.5%	0.447µM*	12.6µM*	-6.1%
Brc1ccc2nc(SCCOc3ccccc3)[nH]c2c1	.	.	-1.0%	.	-0.8%
CCc1cccc(NC(=O)Cn2c(-c3ccccc3)cc(C(C)=O)c2C)c1	0.7%	-44.0%	-18.0%	-3.4%	-12.5%
CCCOC(=O)Nc1ccc([As](=O)(O)O)cc1NC(=O)OCCC	-0.1%	0.2%	12.6µM*	-20.1%	-6.8%
CCOc1ccc(NC(=O)CN2CCN(CC(=O)Nc3cc(OC)cc(OC)c3)CC2)cc1	-2.6%	120.0%	0.0%	17.1%	-2.4%
CC1=CC(=O)C(C(C)C)=C/C1=N/OC(=O)c1cccc([N+](=O)[O-])c1	-19.9%	-11.2%	44.7µM*	-4.4%	2.8%
COCC(C)OC(=O)c1c(N)n(Cc2ccco2)c2nc3ccccc3nc12 (centres undefined)	-7.1%	-22.4%	10µM*	-2.3%	-4.4%
CCOC(=O)c1c(NC(=O)CSc2nnc(-c3c[nH]c4ccccc34)n2CC)sc2c1CCCC2	0.1%	1.41µM*	-9.9%	2.5%	-5.2%
O=C(CS(=O)(=O)c1ccccc1)Nc1ncc([N+](=O)[O-])s1	-6.4%	-16.2%	?	-24.4%	-12.3%
Cc1[nH]c2ccccc2c1C(=O)CN1CC(C)OC(C)C1 (centres undefined)	1.9%	-9.6%	31.6µM*	4.5%	10.3%
Cc1ccc(Nc2nnc(SCC(=O)c3c(N)n(C4CC4)c(=O)[nH]c3=O)s2)cc1C	.	-37.6%	-8.9%	4.2%	?
Cc1ccc(-c2cc(C(=O)Nc3nccs3)c3ccccc3n2)c(C)c1	1.3%	-20.7%	-11.3%	-10.2%	-12.6%
CCn1c(C)c2c(C)nnc(C)c2c1C	?	-2.8%	44.7µM*	7.1%	-4.6%
NC(=O)NC(=O)COC(=O)c1cccc(S(=O)(=O)N2CCCCCC2)c1	-2.4%	-12.2%	3.7%	4.9%	-0.3%
Cc1ccc(N(C)S(=O)(=O)c2ccc3[nH]cc(C(=O)O)c(=O)c3c2)cc1C	.	.	-6.7%	.	4.4%
O=C(Oc1cc(=O)oc2ccccc12)c1ccccc1	5.4%	-36.5%	7.2%	-2.5%	-5.5%
COc1cccc(NC(=S)N(CCc2c(C)[nH]c3ccc(C)cc23)Cc2cccs2)c1	1.2%	-0.1%	-8.4%	7.1%	-4.8%
O=C1CS/C(=N/N=C2C3CC4CC(C3)CC2C4)N1	9.6%	-10.0%	4.8%	9.5%	-12.2%
SMILES	FBPA Giardia inh	AmpC inh no detg	Sm TGR inh	RE007 growth inh	AmpC inh detg
COc1ccc(NC2C=CS(=O)(=O)C2)cc1 (centres undefined)	-0.9%	.	0.4%	8.2%	-0.1%
S=C(c1ccc(-c2ccc(Cl)c(Cl)c2)o1)N1CCOCC1	-12.9%	-32.0%	44.7µM*	-15.3%	-13.5%
Cc1ccc2ccc(C(Nc3ccccn3)c3ccccc3)c(O)c2n1 (centres undefined)	-23.3%	-21.7%	2.82µM*	-4.4%	?
Cc1ccc(C)c(NC(=S)N2C3CCCC2CC(NC(=O)C2CC2)C3)c1 (centres undefined)	0.2%	-17.1%	3.4%	0.4%	0.6%
COc1ccc(C[C@@H](NS(=O)(=O)c2ccc(C(=O)O)cc2)C(=O)O)cc1	2.4%	-3.6%	-1.7%	.	?
Cc1cccc(-n2nc3c(c2NC(=O)c2ccco2)CS(=O)C3)c1C (centres undefined)	8.1%	-4.7%	-0.2%	-22.2%	-2.9%
O=C(/C=C/c1cccc([N+](=O)[O-])c1)NC(=S)Nc1ccccc1C(=O)O	?	-33.4%	17.8µM*	.	1.8%
CCN1CCN(c2cc3c(nn2)Oc2ccccc2N3C)CC1	1.8%	-23.3%	-10.2%	-15.8%	-17.2%
COCCNC(=O)c1cccc(S(=O)(=O)N2CC3(C)CC2CC(C)(C)C3)c1 (centres undefined)	.	52.3%	79.4µM*	-8.6%	-5.1%
C[C@H]1CN([C@@H](C)CO)S(=O)(=O)c2ccc(C3=CCCC3)cc2O[C@@H]1CN(C)C(=O)C1CCCCC1	.	.	.	0.9%	.
COc1ccc(/C=N/N=C2/NC(=O)CC(C(=O)O)S2)cc1 (centres undefined)	-10.0%	-37.7%	-9.8%	-7.4%	?
Cn1c(C(=O)NCCCN2CCN(c3ccccc3F)CC2)cc2c(=O)[nH]c3ccccc3c21	11.6%	12.8%	3.4%	-1.9%	-14.1%
COc1cc(CN2CCCC(C(=O)c3sccc3C)C2)cc(Cl)c1O (centres undefined)	-18.4%	13.1%	?	1.7%	-5.8%
Cc1ccc(CNC(=O)c2ccc(CNS(=O)(=O)c3ccc4c(c3)C(C)(C)C(=O)N4C)cc2)o1	-5.5%	-10.4%	50.1µM*	0.8%	-9.3%
Cc1ccc2c(=O)cc(C(=O)N(Cc3ccccc3Cl)C3CCS(=O)(=O)C3)oc2c1 (centres undefined)	.	.	-2.3%	.	10.7%
COc1ccc(C)cc1NC(=O)C(NS(=O)(=O)c1cccs1)c1ccccc1 (centres undefined)	.	.	3.2%	.	12.0%
COc1ccccc1N1CCN(CC(=O)N2CCCC2)CC1	?	-0.6%	-8.9%[57.1 µM]	-8.1%	2.2%
CCOC(=O)c1ccc(NC(=O)CSc2nc3ncccc3[nH]2)cc1	-3.8%	-27.8%	-11.1%	4.6%	-0.7%
CC(C)c1onc(C(=O)NCCc2ccccc2)c1[N+](=O)[O-]	8.1%	-21.8%	44.7µM*	-14.9%	1.2%
CCCCn1c(NC(=O)c2ccco2)c(C(=O)OCC)c2nc3ccccc3nc21	5µM*	60.3%	25.1µM*	-6.6%	-12.8%
Cc1cccc2sc(NNC(=O)c3cc(=O)c4ccccc4o3)nc12	-16.5%	-40.9%	4.2%	-13.9%	-1.0%
COc1ccc(NC(=O)c2oc3ccccc3c2NC(=O)c2ccco2)cc1	-7.0%	-7.5%	-10.3%	-12.3%	-10.3%
